tim23-1 inh: growth inhibitors of tim23-1 mutant yeast; inhibition, % at 20 µM; AID 463212; S. cerevisiae tim23-1 growth, BacTiter-Glo luminescence, 24 h; 1.3% of 330,000 active;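 active = growth inhibition of the mutant yeast at or above 50%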;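 note: temperature-sensitive mutant grown at 25 °C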
TIM10 inh: growth inhibitors of TIM10 yeast strain; S. cerevisiae TIM10 strain growth, BacTiter-Glo luminescence, 24 h; inhibition, % at 10 µM; 1.4% of 330,000 active; AID 463195;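 active = inhibition of 40% or more at the single tested concentration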;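 note: wild-type TIM10 isogenic control strain grown at permissive 25 °C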
tim10-1 inh: inhibits growth of tim10-1 mutant yeast; AID 463190; inhibition, % at 20 µM; S. cerevisiae tim10-1 ts strain growth, BacTiter-Glo, 24 h; 2.2% of 330,000 active;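 active = inhibition of at least 40%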;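 note: mutant grown at 25 °C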
Yeast superoxide: caloric restriction mimetics inhibiting age-related superoxide in yeast. S. cerevisiae aged cells, superoxide DHE fluorescence; stronger effect = lower value. superoxide response (% of plate mean), % at 10 µM. 0.18% of 330,000 active;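 active = superoxide response under a set limit, about three screen SD below normal, cut at about 65% in these data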;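 note: yeast aged for seven days with compound at 30 °C before DHE staining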
NLRP3 yeast inh: blocks the NALP3 inflammasome reconstituted in yeast. 0.39% of 330,000 active. AID 2825. Yeast reconstituted NLRP3/ASC/caspase-1, beta-gal luminescence, 24 h. inhibition, % at 10 µM;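 active = inhibition of 50% or more; inactive = inhibition below 50%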
CR mimetic CP: confirmation of caloric restriction mimetics inhibiting yeast age-related superoxide | shares compounds with Yeast superoxide | S. cerevisiae aging, superoxide DHE fluorescence; stronger effect = lower value | superoxide response (% of plate), % at 10 µM | 1% of 850 active | AID 434994;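 active = superoxide signal below 65% of the plate average of sample wells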;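 note: cells aged with compound for 7 days at 30 degrees C before staining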
DHE counter: DHE fluorescence interference, counter-screen artifact | AID 435000 | shares compounds with Yeast superoxide | S. cerevisiae BY4741, flow cytometry; stronger effect = lower value | 850 tested, under 10 active | fluorescence response, % at 10 µM;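 active = fluorescence response below 15%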;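 note: lower means stronger quenching of DHE signal or ROS scavenging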
Hits are given with their value; 0 = inactive; - = no result shown. Hits are enriched below; roughly 3.8% of the tested compounds scored in any of these assays.

SMILES | tim23-1 inh | TIM10 inh | tim10-1 inh | Yeast superoxide | NLRP3 yeast inh | others
O=c1oc2ccc(Cl)cc2cc1-c1nnc(Nc2cccc(C(F)(F)F)c2)s1 | 0 | 0 | 0 | 0 | 0
COc1ccc(C)cc1S(=O)(=O)N(C)CC(=O)NCc1ccccn1 | 0 | 0 | 0 | 0 | 0
O=C(Cc1ccccc1[N+](=O)[O-])NC1CCN(Cc2ccccc2)CC1 | 0 | 0 | 0 | 0 | 0
CCC1(C)N=C(N)Nc2nc3cc(C)c(C)cc3n21 (stereo unspecified) | 0 | 0 | 0 | 64 | 0
Cc1cc(NC(=O)COc2ccccc2)n(-c2ccccc2)n1 | 0 | 0 | 0 | 0 | 0
COc1ccc(NC(=S)N2CCN(C(=O)c3ccco3)CC2)cc1OC | 0 | 0 | 0 | 0 | 0
O=C(COC(=O)c1cc(S(=O)(=O)N2CCOCC2)cs1)c1ccccc1 | 0 | 0 | 0 | 64 | 0 | CR mimetic CP=0;DHE counter=0
O=C(NCCN1CCCC1)c1ccc(Cl)cc1Cl | 0 | 0 | 0 | 0 | 0
CN(CC#CC(O)(c1ccccc1)c1ccccc1)C(C)(C)C | 0 | 0 | 0 | 65 | 0
O=C(CSCC(=O)N1CCN(c2ccccc2)CC1)Nc1nc(-c2ccc(Cl)s2)cs1 | 0 | 0 | 0 | 0 | 0
CCOC(=O)c1cc(C)n(CCc2ccccc2)c1C | 0 | 0 | 0 | 0 | 0
Cc1snc(S(=O)(=O)Cc2ccccc2Cl)c1C#N | 0 | 0 | 0 | 0 | 0
COc1ccc(/C=N/NC(=O)c2ccoc2C)cc1OC | 0 | 0 | 0 | 0 | 0
Cc1ccccc1NC(=O)CSc1nnnn1C | 0 | 0 | 0 | 60 | 0 | CR mimetic CP=0;DHE counter=0
Cc1ccccc1NC(=O)CSc1ccc(-c2ccc(-n3cccn3)cc2)nn1 | 0 | 0 | 0 | 0 | 0 | CR mimetic CP=0;DHE counter=0
O=C(CSc1nc2c(cnn2-c2cccc(Cl)c2)c(=O)[nH]1)NCCC1=CCCCC1 | 0 | 0 | 0 | 61 | 0
COc1ccc([N+](=O)[O-])cc1NC(=O)CSCc1cc(C)cc(C)c1 | 0 | 0 | 0 | 0 | 0
COc1cccc(OC)c1OCCCOc1ccc(C)cc1Br | 0 | 0 | 0 | 0 | 0
COc1ccccc1CNC(=O)c1cc(C)nn1-c1ccccc1 | 0 | 0 | 0 | 44 | 0
Cc1nc(SC2CC(=O)N(c3ccccc3)C2=O)n[nH]1 (stereo unspecified) | 0 | 0 | 0 | 0 | 0
CCOC(=O)N1CCN(Cc2nc(-c3cccc(C)c3)no2)CC1 | 0 | 0 | 0 | 64 | 0 | CR mimetic CP=0;DHE counter=0
N#CCCN(Cc1cccnc1)C(=O)c1sc2cc(F)ccc2c1Cl | 0 | 0 | 0 | 0 | 0
O=C(Nc1cccc(Cl)c1)N1CCOCC1 | 0 | 0 | 0 | 0 | 0
COc1ccc(CC(=O)NNC(=O)COc2ccc(Cl)cc2C)cc1S(=O)(=O)N1CCOCC1 | 0 | 0 | 0 | 65 | 0
Cn1cc(SCC(=O)Nc2ccc3c(c2)OCO3)c2ccccc21 | 0 | 0 | 0 | 0 | 0
SMILES | tim23-1 inh | TIM10 inh | tim10-1 inh | Yeast superoxide | NLRP3 yeast inh | others
CC1CCCN(c2ncnc3c2cnn3-c2ccc(Cl)cc2)C1 (stereo unspecified) | 0 | 0 | 0 | 0 | 0
C/C(=N\Nc1ncnc2sc(C)c(C)c12)c1ccccn1 | 0 | 0 | 0 | 36 | 0
COc1ccc2c(n1)Sc1nc3ccccc3nc1N2 | - | - | - | 59 | -
NC(=O)COC(=O)c1ccccc1SCC(=O)NC1CCCCCC1 | 0 | 0 | 0 | 0 | 0
Cn1c(=O)c2c(SCc3cccnc3)nc(CC(C)(C)C)nc2n(C)c1=O | 0 | 0 | 0 | 0 | 0
O=[N+]([O-])c1ccc(/C=C/c2ccncc2)cc1 | - | - | - | 62 | -
CCOc1ccc(C(=O)Nc2cc(S(=O)(=O)Nc3ccccc3Cl)ccc2N2CCOCC2)cc1 | 0 | 0 | 0 | 0 | 0
COc1ccc(-c2sc(Nc3ccccc3)n[n+]2-c2ccc(F)cc2)c(C)c1C | 0 | 0 | 0 | 0 | 0
COc1ccccc1OCCNC(=O)Nc1cc(F)c(F)cc1Cl | 0 | 0 | 0 | 0 | 0
CCOC(=O)C1CCN(C(=O)Cn2cnc3sc(C)c(S(=O)(=O)N4CCOCC4)c3c2=O)CC1 | 0 | 0 | 0 | 0 | 0
CCC(CO)Nc1ncnc2c1cnn2-c1ccc(Cl)cc1 (stereo unspecified) | 0 | 0 | 0 | 0 | 0
Cc1cccc(-c2nc(Nc3ccc(N4CCOCC4)cc3)c3ccccc3n2)c1 | 0 | 0 | 0 | 0 | 0
CC(=O)N1CCN(C(=O)CSc2nnc(C)n2-c2ccccc2)CC1 | 0 | 0 | 0 | 0 | 0
O=C(Oc1ccc2cc(Br)ccc2c1)N1CCCCCC1 | 0 | 0 | 0 | 58 | 0
CCOc1ccc(NC(=O)CN(C)C(=O)CN2C(=O)c3ccc([N+](=O)[O-])cc3C2=O)cc1OCC | 0 | 0 | 0 | - | 0
NC(=O)CC(NC(=O)Cc1cccc2ccccc12)c1ccc(NCCCN2CCCC2=O)c([N+](=O)[O-])c1 (stereo unspecified) | 0 | 0 | 0 | 0 | 0
COc1ccccc1C(=O)NC(CCSC)C(=O)NNC(=O)c1ccccc1O (stereo unspecified) | 0 | 0 | 0 | 64 | 0
CCN1CCN(C(=O)c2ccccc2N(Cc2ccccc2)S(=O)(=O)c2ccc(C)cc2)CC1 | 0 | 0 | 0 | 0 | 0
Cc1c(NC(=O)COC(=O)c2ccc(F)c(S(=O)(=O)N3CCOCC3)c2)c(=O)n(-c2ccccc2)n1C | 0 | 0 | 0 | 0 | 0
CCCCN(CCCC)c1nc(-c2ccncc2)nc2ccccc12 | 0 | 0 | 0 | 65 | 0
COc1ccc(OC)c(CN2CCN(C(=O)[C@@H](NC(=O)c3cccc(C)c3)C(C)C)CC2)c1 | 0 | 0 | 0 | 0 | 0
Cc1[nH]n(C)c(=O)c1C(=O)c1c(-c2ccccc2Cl)noc1C | 0 | 0 | 0 | 65 | 0
O=S(=O)(NCCn1ccc2ccccc21)c1ccccc1 | 0 | 0 | 0 | 65 | 0 | CR mimetic CP=0;DHE counter=0
COc1ccc(/C=C/C(=O)NC(=S)NNC(=O)c2cnccn2)cc1 | 0 | 0 | 0 | 31 | 0
COc1ccccc1NC(=O)CSc1ccc(-c2ccc(-n3ccnc3)cc2)nn1 | 0 | 0 | 0 | 0 | 0 | CR mimetic CP=0;DHE counter=0
SMILES | tim23-1 inh | TIM10 inh | tim10-1 inh | Yeast superoxide | NLRP3 yeast inh | others
O=C(Nc1ccc2nc3ccccc3nc2c1)c1ccccc1 | - | - | - | 47 | - | CR mimetic CP=59;DHE counter=0
CCc1ccc(C(=O)Cn2ncc(Cl)c(Cl)c2=O)cc1 | 0 | 0 | 0 | 0 | 0
COCC(C)n1c(C)cc(C(=O)COC(=O)C2=NN(c3ccccc3)C(=O)CC2)c1C (stereo unspecified) | 0 | 0 | 0 | 0 | 0
CSCCC(NC(=O)c1ccccc1Cl)C(=O)NCC(c1cccs1)N(C)C (stereo unspecified) | 0 | 0 | 0 | - | 0
COc1cccc(/C=N/NC(=O)Cn2nc([N+](=O)[O-])cc2C)c1 | 0 | 0 | 0 | 0 | 0
CCN(CC)S(=O)(=O)c1ccc(NC(=S)Nc2ccc(F)cc2)cc1 | 0 | 0 | 0 | 0 | 0
CCC1=NNc2cccc3c(OC)ccc1c23 | 0 | 0 | 0 | 55 | 0
O=C(CO/N=C/c1ccccc1)Nc1c(F)c(F)c(F)c(F)c1F | 0 | 0 | 0 | 0 | 0

Screening data (PubChem)
